Most compounds without a hit are left out; they make up all but 3.1% or so of the library.
RAD52 anneal inh – inhibitors of human RAD52 DNA annealing | P43351 | recombinant RAD52 DNA annealing, FRET fluorescence | 360,000 tested, 0.46% active | inhibition, % at 18.7 µM;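 active means every replicate showing at least 50% inhibition; inconclusive means mean inhibition at least 50% but not in every replicate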
AF4-AF9 inh – inhibitors of human MLL-AF4/AF9 interaction; AlphaScreen, biotin-AF4 peptide binding to FLAG-AF9; 350,000 tested, 0.47% active; P42568; inhibition, % at 10 µM;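 active means every replicate reaching a set inhibition limit, whatever the replicate mean, cut at about 25% in these data; inconclusive means mean inhibition reaches that limit but some replicates miss it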
Target sequence (P42568 whole entry, looked up): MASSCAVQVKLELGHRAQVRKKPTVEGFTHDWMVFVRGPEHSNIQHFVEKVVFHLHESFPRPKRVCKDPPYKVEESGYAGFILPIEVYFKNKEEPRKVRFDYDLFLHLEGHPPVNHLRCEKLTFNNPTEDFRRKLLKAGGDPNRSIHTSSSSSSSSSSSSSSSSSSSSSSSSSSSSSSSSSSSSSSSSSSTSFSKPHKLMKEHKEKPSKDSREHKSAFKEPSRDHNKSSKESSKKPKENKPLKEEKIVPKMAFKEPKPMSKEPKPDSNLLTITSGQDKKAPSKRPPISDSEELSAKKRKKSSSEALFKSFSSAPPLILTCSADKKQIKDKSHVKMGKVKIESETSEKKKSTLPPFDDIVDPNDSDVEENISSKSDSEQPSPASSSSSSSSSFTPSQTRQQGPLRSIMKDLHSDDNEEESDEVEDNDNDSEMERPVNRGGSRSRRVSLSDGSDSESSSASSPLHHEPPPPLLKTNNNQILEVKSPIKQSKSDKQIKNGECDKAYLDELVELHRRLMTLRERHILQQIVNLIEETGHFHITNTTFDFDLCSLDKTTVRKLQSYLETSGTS
RAD54 inh – inhibitors of human RAD54 branch migration; Q92698; RAD54 Holliday junction branch migration, FAM/BHQ fluorescence; inhibition, % at 10.4 µM; 360,000 tested, 0.14% active; AID 602329;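 active means mean normalized replicate activity at least 40 and at least half of replicates scoring 40 or more; inconclusive means only one of the two criteria met; inactive means mean below 40 and under half of replicates reaching 40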;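 further: inhibitors cause a drop in the FAM fluorescence signal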
INS-1E GSIS act – GLuc luminescence reporter in INS-1E cells, primary screen for activators of glucose-dependent secretion of insulin; INS-1E GLuc reporter insulin secretion, 2-3 h; activation, % at 16.6 µM; 370,000 tested, 0.61% active; AID 743287;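 active means lowest replicate activation of at least 40%, so every replicate reaches that level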
dFosB activator – activators of mouse delta FosB homodimer | activation, % at 25 µM | 340,000 tested, 0.99% active | purified delta FosB, TAMRA-CDK5 oligo fluorescence polarization; percent of positive-control signal above neutral wells | P13346;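 active means mean activation above about 17%, with every replicate also reaching it, limit read from the data, passing the limit was not always enough; inconclusive means only one of the two conditions met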
DENV2 CPE rescue – protects cells from dengue virus 2 cytopathic effect; DENV2-infected cells, cytopathic effect rescue, plate reader; CPE inhibition, % at 9.99 µM; 350,000 tested, 1.7% active; in the data active means CPE inhibition above about 20%, passing the limit was not always enough; inconclusive means no clear call, values can overlap the other calls; tested in BHK-21 cells
Large screens that a line does not name were inactive.

CCCC(=O)Nc1ccc2c(c1)C(=O)N(C)C[C@@H](OC)[C@H](C)CN(Cc1cccc(F)c1)[C@H](C)CO2	none (no result: dFosB activator)
Oc1cccc(/C=N/Nc2cc(N3CCCC3)nc(N3CCCC3)n2)c1	dFosB activator 57.4 (no result: RAD52 anneal inh, AF4-AF9 inh, RAD54 inh, DENV2 CPE rescue)
C[C@@H]1CCCCO[C@@H](CN(C)S(C)(=O)=O)[C@H](C)CN([C@@H](C)CO)C(=O)c2cc(NC(=O)Nc3ccc(C(F)(F)F)cc3)ccc2O1	DENV2 CPE rescue 57 (no result: dFosB activator)
O=C(Nc1ccc(F)cc1)C(c1cccc(F)c1)N1CCN(C(=O)c2ccco2)CC1 (stereo unspecified)	DENV2 CPE rescue 47 (no result: AF4-AF9 inh, RAD54 inh, dFosB activator)
CCC(C)n1c(SCC(=O)Nc2ccc3[nH]c(=O)[nH]c3c2)nc2ccccc2c1=O (stereo unspecified)	none
N#CC(=Nc1cccc(F)c1)C1=C(O)c2ccccc2C1=O	DENV2 CPE rescue 32 (no result: RAD54 inh, dFosB activator)
C[C@H]1CN([C@@H](C)CO)C(=O)c2cc(NC(=O)CCCN(C)C)ccc2O[C@@H]1CN(C)S(=O)(=O)c1cn(C)cn1	DENV2 CPE rescue 38 (no result: dFosB activator)
C[C@@H]1CCCCO[C@H](CN(C)Cc2ccc(C(F)(F)F)cc2)[C@H](C)CN([C@H](C)CO)C(=O)c2cc(NS(=O)(=O)c3ccc(F)cc3)ccc2O1	DENV2 CPE rescue 30.0 (no result: dFosB activator)
O=[N+]([O-])c1cccc(-c2nc3ccccc3s/c2=N/O)c1	INS-1E GSIS act 82
CCCNC(=O)N1[C@H](CO)[C@H](c2ccccc2)[C@@H]1CNC(=O)c1ccc(F)cc1	DENV2 CPE rescue 104.1 (no result: RAD52 anneal inh, AF4-AF9 inh, dFosB activator)
COCCN(C[C@@H]1[C@@H](c2ccccc2)[C@@H](CO)N1C(C)=O)C(=O)c1ccncc1	none (no result: dFosB activator)
CN(C)CC#Cc1ccc([C@@H]2[C@@H](CO)N3CCCCN(C(=O)CN(C)C)C[C@@H]23)cc1	RAD52 anneal inh 71.4 (no result: dFosB activator)
O=C(CCN1CCCCC1)NCC[C@H]1CC[C@H](NC(=O)C2CCC2)[C@@H](CO)O1	DENV2 CPE rescue 23 (no result: dFosB activator)
Cc1cnc(CNC(=O)C2CCC(=O)N(Cc3ccc(Cl)cc3)C2)[nH]1 (stereo unspecified)	DENV2 CPE rescue 72
Cc1cccc(C(=O)O)c1O	DENV2 CPE rescue 67.5 (no result: INS-1E GSIS act, dFosB activator)
C[C@H](CO)N1C[C@H](C)[C@H](CN(C)Cc2cccc(F)c2)Oc2ncc(-c3cccc(F)c3)cc2C1=O	none (no result: RAD52 anneal inh, AF4-AF9 inh, RAD54 inh, dFosB activator, DENV2 CPE rescue)
CN1C(=O)c2cc(NC(=O)c3ccc(F)cc3)ccc2OC[C@H]2O[C@H](CC(=O)O)CC[C@H]21	DENV2 CPE rescue 35 (no result: dFosB activator)
COc1cccc(-c2cn(CC[C@H]3CC[C@@H](NC(=O)CN(C)C)[C@H](CO)O3)nn2)c1	DENV2 CPE rescue inconclusive (no result: dFosB activator)
C[C@@H]1CCCCO[C@@H](CN(C)C(=O)Cc2ccccc2)[C@H](C)CN([C@H](C)CO)C(=O)c2cc(NS(=O)(=O)c3cccs3)ccc2O1	DENV2 CPE rescue 61 (no result: dFosB activator)
C[C@@H]1CN([C@@H](C)CO)C(=O)c2cc(NS(=O)(=O)c3ccc(F)cc3)ccc2O[C@H]1CN(C)C	none (no result: dFosB activator)
Cn1ccnc1SCC(=O)Nc1cccc(C#N)c1	DENV2 CPE rescue 87.3
CC1C=NC(S(=O)(=O)N2CC[C@@H]3[C@@H](CO)N(C)c4ccc(-c5ccc(F)cc5)cc4[C@@H]32)=N1 (stereo partly specified)	DENV2 CPE rescue 21 (no result: RAD52 anneal inh, AF4-AF9 inh, dFosB activator)
C[C@@H]1CN([C@H](C)CO)C(=O)Cc2cc(NS(=O)(=O)c3cn(C)cn3)ccc2O[C@H]1CN(C)C	none (no result: dFosB activator)
COc1ccc(-n2nc(C(=O)NCC(=O)Nc3ccccn3)c3ccccc3c2=O)cc1Cl	dFosB activator 67 (no result: RAD52 anneal inh, AF4-AF9 inh, INS-1E GSIS act, DENV2 CPE rescue)
O=C(C[C@H]1C=C[C@H](NC(=O)CN2CCOCC2)[C@@H](CO)O1)NCCc1ccncc1	none (no result: RAD54 inh, dFosB activator)
Cc1ccc(NC(=O)CC2=NC(=O)C(CC(=O)Nc3ccccc3C)S2)cc1 (stereo unspecified)	dFosB activator 34.1
O=C(c1ccccc1)N1CC[C@@H]2[C@H]1c1cc(C#Cc3cccc(F)c3)ccc1N[C@@H]2CO	DENV2 CPE rescue 43 (no result: RAD52 anneal inh, AF4-AF9 inh, dFosB activator)
C[C@@H]1CN([C@H](C)CO)C(=O)c2cc(NC(=O)Nc3cccc4ccccc34)ccc2O[C@@H]1CN(C)S(=O)(=O)c1ccc(Cl)cc1	none (no result: dFosB activator)
C[C@H]1CN([C@@H](C)CO)C(=O)Cc2cc(NC(=O)C3CC3)ccc2O[C@@H]1CN(C)S(=O)(=O)c1ccccc1	none (no result: dFosB activator)
O=C(Nc1ccccc1N1CCOCC1)C1=NN(c2ccccc2)C(=O)CC1	INS-1E GSIS act 49.8, DENV2 CPE rescue 69.1
CCOc1ccc(C(=O)OCCN(CC)CC)cc1	none (no result: RAD52 anneal inh, AF4-AF9 inh, INS-1E GSIS act, DENV2 CPE rescue)
Cc1ccc(NC(=O)NCC2CCN(Cc3cccc(Cl)c3)CC2)cc1Cl	dFosB activator 20
COc1ccc(-n2c(SCC(=O)Nc3cc(C)on3)nc3c([nH]c4ccccc43)c2=O)cc1	none (no result: INS-1E GSIS act)
Cc1noc(C)c1S(=O)(=O)Nc1ccc2c(c1)C(=O)N([C@H](C)CO)C[C@@H](C)[C@@H](CN(C)S(=O)(=O)c1cccs1)O2	none (no result: dFosB activator)
Cc1nc(N)c(C#N)c(-c2cccnc2)c1-c1ccccc1	INS-1E GSIS act 41
Cc1cc(C)c2cccc(N)c2n1	none (no result: DENV2 CPE rescue)
O=c1cc(-c2cccc(F)c2)[nH]c2ccccc12	DENV2 CPE rescue 36
O=C(COc1ccccc1)Nc1ccccc1C(=O)NC1CC1	INS-1E GSIS act 44
COc1ccc(/C=N/NC(=O)c2nc(-c3ccccc3)n(-c3ccccc3)n2)cc1OC	DENV2 CPE rescue 38 (no result: INS-1E GSIS act)
COc1ccc(C(=O)Nc2ccccc2C(=O)Nc2ccc(C(=O)O)cc2)cc1	none
C[C@@H]1CN([C@@H](C)CO)C(=O)c2cccc(NC(=O)Nc3ccc(F)cc3)c2O[C@@H]1CN(C)C(=O)NC1CCCCC1	none (no result: RAD52 anneal inh, dFosB activator, DENV2 CPE rescue)
CCNC(=O)Nc1ccc2c(c1)C(=O)N(C)[C@@H]1CC[C@H](CC(=O)NCCN3CCCC3)O[C@H]1CO2	none (no result: RAD52 anneal inh, AF4-AF9 inh, dFosB activator)
O=C(COc1ccc(S(=O)(=O)N2CCOCC2)cc1Cl)N1CCCC1	AF4-AF9 inh 41.7
CCCCC#Cc1ccccc1COC[B-](F)(F)F	INS-1E GSIS act 73 (no result: RAD54 inh, dFosB activator)
CCCN1C[C@@H](C)[C@H](OC)CN(C)C(=O)c2cc(NC(=O)Nc3c(C)noc3C)ccc2OC[C@H]1C	none (no result: dFosB activator)
Cc1ccc(C(=O)NCC(=O)N2CCCC(C(F)(F)F)C2)s1 (stereo unspecified)	none (no result: RAD54 inh)
O=C(c1ccccn1)N1CC(=O)N2[C@H](CO)[C@H](c3ccc(C4=CCCC4)cc3)[C@@H]2C1	none (no result: RAD54 inh, dFosB activator)
CCOC(=O)c1c(NC(=O)c2ccncc2)sc(C)c1C	none (no result: RAD54 inh)
O=C(O)[C@]1(S(=O)(=O)c2ccccc2)C[C@@H]2ON=C(c3cccc(Br)c3)[C@@H]2C1	DENV2 CPE rescue 25
CN1CCN(C(=O)C[C@H]2C[C@H]3c4cc(NC(=O)c5ccc6c(c5)OCO6)ccc4O[C@H]3[C@@H](CO)O2)CC1	none (no result: dFosB activator)
NCCCC[C@H]1CN=C(N)N1CCCCC1CCCCC1	none (no result: RAD52 anneal inh, AF4-AF9 inh, DENV2 CPE rescue)

Source: PubChem
